SMILES strings stand for the structures. Records with an inconclusive call do not appear. Active and inactive are the calls of the source. Unless noted, calls come from the whole dose curve; as a rule, active = well fitted curve in the direction sought with a large enough effect; inconclusive = small, poorly fitted or top-dose-only effect, or another doubt; inactive = no such curve, though single readings can be large; an effect the other way counts as inactive or inconclusive.

This note sets out measurements from PubChem BioAssay (NCATS).

Experiment [1] in a line: Cytotoxicity counterscreen for NFkB agonists and antagonists (AID 624476). Note: potency is the fitted concentration of half-maximal effect.
Experiment [2] can be described thus: qHTS Assay for Identification of Small Molecule Agonists for NFkB Signaling Pathway. (AID 624478).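 Note: compounds tested together with TNF alpha at its EC50 of 10 pM; 0% is about no effect.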 The method, boiled down:
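Cells carrying an NFkB response element-driven beta-lactamase gene are co-treated with compound and 10 pM TNF alpha for 5 h, and reporter activity is then read as 460 and 530 nm fluorescence.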

A short description of experiment [3]: qHTS Assay for Identification of Small Molecule Antagonists for NFkB Signaling Pathway. (AID 624479; calls by dose curve;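 note: pathway stimulated with TNF alpha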; note: potency is the fitted concentration of half-maximal effect). In general terms: qHTS replaces the single test concentration by a dilution series.
Experiment [4] in a line: Cell Proliferation Assay against the TMD8 Cell Line (AID 651645).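 Note: cells exposed to compound for 48 h before reading.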 The conditions noted are these: TMD8 DLBCL cell line proliferation/viability; at 46.1 µM (top of the series). The procedure, abridged: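 TMD8 ABC DLBCL cells, 500 per well in phenol red-free RPMI with 5% FBS, were treated with compound by pin transfer and incubated 48 hours at 37C, 5% CO2. Viability was read by CellTiter-Glo luminescence, normalised to DMSO (100%) and 9.2 uM bortezomib (0%).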

Experiment [5] can be described thus: Cell Proliferation Assay against the HBL1 Cell Line (AID 651646).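 Note: cells exposed to compound for 48 h before reading.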 Particulars: HBL1 DLBCL cells; at 46.1 µM (top of the series). The procedure, abridged:
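HBL1 ABC DLBCL cells, 500/well in RPMI with 5% FBS, treated for 48 h at 37C. Viability read by CellTiter-Glo luminescence, normalized to DMSO as 100% and 9.2 uM bortezomib as 0%.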

Experiment [6] is described as follows: Cell Proliferation Assay against the TMD8 Cell Line (Caspase readout at 8 hrs) (AID 651713). Note: potency is the fitted concentration of half-maximal effect. The method, boiled down: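 Percent activity derived from Caspase-Glo signal, DMSO set to 0% and bortezomib (9.2 uM final) to 100%. TMD8 cells were exposed to compound for 8 h in RPMI with 5% FBS.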
The nature of experiment [7]: Cell Proliferation Assay against the TMD8 Cell Line (Caspase readout at 16 hrs) (AID 651712). Note: potency is the fitted concentration of half-maximal effect. The procedure, abridged: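 TMD8 cells in RPMI with 5% FBS were treated with compound for 16 h at 37 C, then caspase 3/7 activation was read by Caspase-Glo luminescence. Percent activity was scaled to DMSO (0%) and 9.2 uM bortezomib final (100%).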

On to `CC(C)CC(=O)Nc1n[nH]c2c1CN(C(=O)C1CCN(C)CC1)C2(C)C`, for which the Potency in experiment [1] is 2.35 µM (active); in experiment [3], 0.266 µM (active); in experiment [6], 2.35 µM (active). In addition, in experiment [2], the compound was called inactive. In addition, the viability (% of control) in experiment [4] turned out to be 4.73%. The viability, percent of control in experiment [5] was found to be 49.6%.

Take `CCCCCN(CCC12CC3CC(CC(C3)C1)C2)C(=O)NCCCc1ccncc1`: the figures for the Potency in experiment [1], in experiment [3] and in experiment [6] were 23.5 µM (active), 21.1 µM (active) and 23.5 µM (active), respectively. Besides, the viability (% of control) in experiment [4] worked out at 1.96%. For the same compound, the viability, percent of control in experiment [5] came to 1.97%.

Take `Cc1[nH]c2ccccc2c1CCNCc1ccc(C=CC(=O)NO)cc1`: the values for the Potency in experiment [1] and in experiment [7] were 0.332 µM (active) and 0.0332 µM (active), respectively. In experiment [2], the compound was classed as inactive. In addition, the viability (% of control) in experiment [4] worked out at 1.52%. Further, the viability, percent of control in experiment [5] was -0.0299%.

For `NC(=O)c1c(OCc2c(F)cc(Br)cc2F)nsc1NC(=O)NCCCCN1CCCC1`, the Potency result in experiment [1] and in experiment [7] was “inactive” each time. In experiment [2], the compound was called inactive. The viability (% of control) in experiment [4] is 8.16%. In experiment [5], the viability, percent of control worked out at 4.14%.

As to `Nc1nc(-c2nn(Cc3ccccc3F)c3ncccc23)nc(N)c1N1CCOCC1`, the Potency entry in experiment [1], in experiment [3], in experiment [7] and in experiment [6] was “inactive” in each case. Besides, the call in experiment [2] was inactive.

For the compound `CC(NCc1ccc2c(c1)nc(NC(=O)c1ccc(-c3cn[nH]c3)s1)n2CC(C)(C)O)C(C)(C)C` (stereo unspecified), the Potency in experiment [1] was 0.332 µM (active); in experiment [3], 0.0266 µM (active); in experiment [6], 0.332 µM (active). Further, the compound was classed as inactive in experiment [2]. For the same compound, the viability (% of control) in experiment [4] was 1.7%. The viability, percent of control in experiment [5] was 1.76%.

As to `O=C(Nc1cc(C(F)(F)F)cc(C(F)(F)F)c1)c1cc(Cl)ccc1O`, the Potency in experiment [1] was 0.235 µM (active); in experiment [7], 0.296 µM (active). Also, in experiment [2], the compound was called inactive. In experiment [4], the viability (% of control) is 1.86%. The viability, percent of control in experiment [5] is 12.7%.

In the case of `CCCCc1nc2cc(C=CC(=O)NO)ccc2n1CCN(CC)CC`, the Potency in experiment [1] is 14.8 µM (active); in experiment [7], 0.332 µM (active). The outcome in experiment [2] was inactive. In addition, in experiment [4], the viability (% of control) is 1.77%. Also, in experiment [5], the viability, percent of control worked out at 1.9%. For the same compound, the Potency entry in experiment [6] is “inactive”.

Consider `CN1CCN(c2cc(C(=O)Nc3ccc4c(c3)-c3c(c(C(N)=O)nn3-c3ccc(F)cc3)CC4)c(Cl)cn2)CC1`, for which the Potency entry in experiment [1] was “inactive”. Moreover, in experiment [2], the compound was called inactive. Also, the viability (% of control) in experiment [4] came to 0.112%. Besides, the viability, percent of control in experiment [5] was 0.345%. Further, in experiment [6], the Potency is 33.2 µM (active).

On to `Nc1nccc(Oc2ccc(NC(=O)c3c[nH]cc(-c4ccc(F)cc4)c3=O)cc2F)c1Cl`, for which the Potency in experiment [1] was 18.7 µM (active); in experiment [3] it was 5.95 µM (active). In addition, the viability (% of control) in experiment [4] turned out to be 4.79%. In experiment [5], the viability, percent of control was 14.4%. Further, the Potency entry in experiment [7] and in experiment [6] was “inactive” in each case.

As to `CC(C)(C)c1cc(NC(=O)Nc2ccc(-c3cn4c(n3)sc3cc(OCCN5CCOCC5)ccc34)cc2)no1`, the compound was classed as inactive in experiment [2]. Further, in experiment [3], the Potency was 13.3 µM (active). In addition, in experiment [4], the viability (% of control) was 41.9%. The viability, percent of control in experiment [5] was 30.7%. Also, the Potency result in experiment [7] and in experiment [6] was “inactive” in each case.

On to `CC(C)(C)c1cc(C(C)(C)C)c(NC(=O)c2c[nH]c3ccccc3c2=O)cc1O`, for which the Potency in experiment [3] was 23.7 µM (active). The viability (% of control) in experiment [4] was determined as 5.21%. In addition, the viability, percent of control in experiment [5] turned out to be 5.33%.

Regarding `CC(C)(C)OC(=O)Nc1ccc(-c2cc(C(=O)NCCCCCCC(=O)NO)no2)cc1`, the outcome in experiment [2] was inactive. In experiment [3], the Potency result was “inactive”. For the same compound, in experiment [4], the viability (% of control) was 2.43%. For the same compound, the viability, percent of control in experiment [5] was determined as 3.39%. Moreover, in experiment [7], the Potency was 1.32 µM (active).

For `CCC(=C(c1ccccc1)c1ccc(OCCN(C)C)cc1)c1ccccc1`, the values for the Potency in experiment [3] and in experiment [6] were 21.1 µM (active) and 33.2 µM (active), respectively. Further, the viability (% of control) in experiment [4] was -0.936%. Also, in experiment [5], the viability, percent of control was -1.5%.

Consider `CC(=O)c1c(C)c2cnc(Nc3ccc(N4CCNCC4)cn3)nc2n(C2CCCC2)c1=O`, for which, in experiment [2], the result was inactive. The Potency was 16.8 µM (active) in experiment [3], 18.7 µM (active) in experiment [7] and 33.2 µM (active) in experiment [6]. Besides, in experiment [4], the viability (% of control) was determined as 0.508%. In experiment [5], the viability, percent of control was 1.52%.

With `CC(=O)OCC(=O)[C@@]1(O)[C@H](C)C[C@H]2[C@@H]3C=C(C)C4=Cc5c(cnn5-c5ccccc5)C[C@]4(C)[C@@H]3[C@@H](O)C[C@@]21C`, the outcome in experiment [2] was inactive. For the same compound, in experiment [4], the viability (% of control) is 3.02%. The viability, percent of control in experiment [5] was 2.93%. Moreover, in experiment [7], the Potency is 20.9 µM (active). In experiment [6], the Potency entry was “inactive”.

With `CCN(CC)CCCCNc1ncc2cc(-c3cc(OC)cc(OC)c3)c(NC(=O)NC(C)(C)C)nc2n1`, the compound was classed as inactive in experiment [2]. The viability (% of control) in experiment [4] is 3%. Moreover, the viability, percent of control in experiment [5] was determined as 7.6%. Moreover, the Potency result in experiment [7] was “inactive”. Moreover, in experiment [6], the Potency is 26.4 µM (active).

Consider `COc1cc(C(C)C)c2c(c1)S(=O)(=O)N(COc1cc(=O)n3cccc(OCCN4CCCCC4)c3n1)C2=O`, for which, in experiment [2], the call was inactive. Also, the Potency in experiment [3] is 14.9 µM (active). In addition, the viability (% of control) in experiment [4] came out at 0.892%. Besides, in experiment [5], the viability, percent of control was 1.12%. Further, the Potency entry in experiment [7] is “inactive”.

With `Cc1cnc(Nc2ccc(F)cc2Cl)nc1-c1c[nH]c(C(=O)N[C@H](CO)c2cccc(Cl)c2)c1`, the compound was called inactive in experiment [2]. Moreover, in experiment [4], the viability (% of control) is -0.93%. In experiment [5], the viability, percent of control was found to be 0.107%.

As to `C[C@@H](Oc1cc(-n2cnc3ccc(CN4CCN(C)CC4)cc32)sc1C(N)=O)c1ccccc1C(F)(F)F`, in experiment [2], the outcome was inactive. Also, the Potency result in experiment [3] is “inactive”. The viability (% of control) in experiment [4] is 2.56%. Further, the viability, percent of control in experiment [5] came out at 3.16%. Besides, the Potency in experiment [6] was 23.5 µM (active).

Turning to `C1=CCOCc2cc(ccc2OCCN2CCCC2)Nc2nccc(n2)-c2cccc(c2)OCC1`, the compound was classed as inactive in experiment [2]. Also, the viability (% of control) in experiment [4] was 61.1%.

As for `CC[C@H](CO)Nc1nc(NCc2ccccc2)c2ncn(C(C)C)c2n1`, the result in experiment [2] was inactive. For the same compound, the viability (% of control) in experiment [4] turned out to be 7.77%. Moreover, the viability, percent of control in experiment [5] was 55%. Moreover, the Potency in experiment [7] was 0.935 µM (active).

Turning to `COc1cc(=C2C=c3ccccc3=N2)[nH]c1=Cc1[nH]c(C)cc1C`, the Potency result in experiment [3] and in experiment [6] was “inactive” throughout. In addition, the viability (% of control) in experiment [4] came out at 6.25%. In experiment [5], the viability, percent of control is 26%.

Consider `COc1cc2nccc(Oc3ccc(NC(=O)C4(C(=O)Nc5ccc(F)cc5)CC4)cc3)c2cc1OC`, for which the call in experiment [2] was inactive. Besides, the Potency was 16.8 µM (active) in experiment [3] and 26.4 µM (active) in experiment [7]. Besides, the viability (% of control) in experiment [4] is 18.7%. The viability, percent of control in experiment [5] worked out at 3.78%.
